Results on 40 molecules are retold here after the supplement of paper PMC13380429.

Structures are written as SMILES.

The subject of the assay is Vero E6 infected with SARS-CoV-2. The assay can be described thus: SARS-CoV-2 infection rate relative to infected DMSO; higher = more infection, active = 60 or less. To be noted: 24 h.
As to `O=C1c2ccccc2C(Cc2ccnc(F)c2)(Cc2ccnc(F)c2)c2ccccc21` (10 µM), the SARS-CoV-2 infection rate was 113% (inactive).
The result for `CC(C)CN(C[C@@H](O)[C@H](Cc1ccccc1)NC(=O)O[C@H]1CCOC1)S(=O)(=O)c1ccc(N)cc1` [amprenavir] (10 µM) reads 110% (inactive); that for `CC(C)c1onc(-c2c(Cl)cccc2Cl)c1COc1ccc(/C=C/c2cccc(C(=O)O)c2)c(Cl)c1` (10 µM), 96.5% (inactive).
With `CN(c1ncccc1CNc1nc(Nc2ccc3c(c2)CC(=O)N3)ncc1C(F)(F)F)S(C)(=O)=O` (0.833333 µM), the SARS-CoV-2 infection rate was 106% (inactive).
With `CCC(NC(C)C)C(O)c1ccc(O)c(O)c1` (stereo not given) [isoetharine] (10 µM), the SARS-CoV-2 infection rate was 93% (inactive).
The result for `O=C(CCCCCCC(=O)Nc1ccccc1)NO` [vorinostat] (0.833333 µM) reads 118% (inactive).
The result for `CC(C)NC(=O)N1CC[C@H](NC2=Nc3cc(F)ccc3N(CC(F)F)c3ccc(Cl)cc32)C1` (0.833333 µM) reads 89% (inactive); that for `Oc1ccc(Nc2nc(-c3ccc(Cl)cc3)cs2)cc1` (10 µM), 106% (inactive); that for `CN(C)c1nc(N)c(C(=O)Nc2cccnc2)nc1Cl` (10 µM), 79% (inactive).
The result for `O=C(CCCCCCNC(=O)c1cnc(N(c2ccccc2)c2ccccc2)nc1)NO` (0.833333 µM) reads 106% (inactive); that for `CCN(CC)CCOC(=O)c1ccc(N)cc1` [procaine] (10 µM), 115% (inactive).
As to `O=C(O)COCCN1CCN(C(c2ccccc2)c2ccc(Cl)cc2)CC1` (stereo not given) [cetirizine] (10 µM), the SARS-CoV-2 infection rate is 98.2% (inactive).
On to `C[C@@H](CN(C)C)CN1c2ccccc2Sc2ccccc21` (racemic) [alimemazine] (0.833333 µM), for which the SARS-CoV-2 infection rate was 105% (inactive).
The result for `C=CC(=O)Nc1cccc(Nc2nc(Nc3ccc(N4CCN(C(C)=O)CC4)cc3OC)ncc2C(F)(F)F)c1` [rociletinib] (10 µM) reads 106% (inactive).
As to `CC(C)Cc1ccc(C(C)C(=O)NO)cc1` (stereo not given) [ibuproxam] (10 µM), the SARS-CoV-2 infection rate was 93.5% (inactive).
For the molecule `C=C1C[C@]23C[C@@]1(O)CC[C@H]2[C@@]12C=C[C@H](O)[C@@](C)(C(=O)O1)[C@H]2[C@@H]3C(=O)O` (10 µM), the SARS-CoV-2 infection rate is 109% (inactive).
The result for `C#C[C@]1(OC(C)=O)CC[C@H]2[C@@H]3CCC4=C[C@@H](OC(C)=O)CC[C@@H]4[C@H]3CC[C@@]21C` [ethynodiol-diacetate] (10 µM) reads 113% (inactive); that for `O=P(O)(NCCCl)NCCCl` [palifosfamide] (10 µM), 107% (inactive); that for `CC(=O)OCC(CCn1cnc2cnc(N)nc21)COC(C)=O` [famciclovir] (10 µM), 102% (inactive).
The result for `O=C(NC[C@H](O)CO)c1ccncc1Nc1ccc(I)cc1F` (0.833333 µM) reads 114% (inactive); that for `CN(C)CC[C@@]1(c2ccc(Cl)cc2)Cc2ccccc2C(=O)O1` (racemic) (10 µM), 106% (inactive); that for `C[C@@H](C(=O)O)c1ccc(-c2ccccc2)c(F)c1` (racemic) [flurbiprofen-(+/-)] (10 µM), 107% (inactive).
The result for `CC(C)S(=O)(=O)NC[C@H](C)c1ccc(-c2ccc(CCNS(C)(=O)=O)cc2)cc1` [mibampator] (10 µM) reads 93% (inactive); that for `COc1cc2nc(N3CCCN(C)CC3)nc(NC3CCN(Cc4ccccc4)CC3)c2cc1OC` (0.833333 µM), 73.5% (inactive); that for `C#CCN[C@@H]1CCc2ccccc21` [rasagiline] (10 µM), 115% (inactive).
`COc1cc2c(cc1OC)C1CC(=O)C(CC(C)C)CN1CC2` (stereo not given) [tetrabenazine] (10 µM): the SARS-CoV-2 infection rate was 102% (inactive).
The result for `COc1cc2c(Oc3ccc4[nH]c(C)cc4c3F)ccnc2cc1OCC1(N)CC1` [anlotinib] (10 µM) reads 100% (inactive).
As to `C=CCN1CC[C@]23c4c5ccc(O)c4O[C@H]2/C(=N/NC(=O)c2ccccc2)CC[C@@]3(O)[C@H]1C5` [naloxone-benzoylhydrazone] (10 µM), the SARS-CoV-2 infection rate is 110% (inactive).
For `O=C1Nc2ccc(I)cc2C1=Cc1cc(Br)c(O)c(Br)c1` (10 µM), the SARS-CoV-2 infection rate was 98.5% (inactive).
On to `C/C=C(/C(=C/C)c1ccc(O)cc1)c1ccc(O)cc1` [dienestrol] (10 µM), for which the SARS-CoV-2 infection rate is 96% (inactive).
`O=C(O)c1cc(O)c2c(Cl)cc(Cl)cc2n1` [5,7-dichlorokynurenic-acid] (10 µM): the SARS-CoV-2 infection rate was 104% (inactive).
The result for `Cn1c(=O)c2c(ncn2CC(=O)Nc2ccc(-c3ccccc3)nn2)n(C)c1=O` (10 µM) reads 80.5% (inactive); that for `Cc1nnc2n1-c1sc(CCC(=O)N3CCOCC3)cc1C(c1ccccc1Cl)=NC2` [apafant] (10 µM), 112% (inactive); that for `Cc1cccc(C)c1OCC(=O)N[C@@H](Cc1ccccc1)[C@@H](O)C[C@H](Cc1ccccc1)NC(=O)[C@H](C(C)C)N1CCCNC1=O` [Lopinavir] (10 µM), 82% (inactive).
The result for `CC1(C)S[C@@H]2[C@H](NC(=O)C(C(=O)O)c3ccccc3)C(=O)N2[C@H]1C(=O)O` (stereo not given in full) [carbenicillin] (10 µM) reads 104% (inactive).
On to `CO[C@H]1/C=C/O[C@@]2(C)Oc3c(C)c(O)c4c(O)c(c5c(nc6cc(C)ccn65)c4c3C2=O)NC(=O)/C(C)=C\C=C\[C@H](C)[C@H](O)[C@@H](C)[C@@H](O)[C@@H](C)[C@H](OC(C)=O)[C@@H]1C` [rifaximin] (10 µM), for which the SARS-CoV-2 infection rate was 108% (inactive).
Turning to `Nc1ncnc2c1ncn2CCOCP(=O)(O)O` [adefovir] (10 µM), the SARS-CoV-2 infection rate is 110% (inactive).
The result for `CCCCN(CCCC)CCC(O)c1cc2c(Cl)cc(Cl)cc2c2cc(C(F)(F)F)ccc12` (stereo not given) [halofantrine] (10 µM) reads 79.5% (inactive); that for `C[N+]1(C)[C@@H]2CC[C@H]1C[C@@H](OC(=O)C(O)c1ccccc1)C2` (stereo not given in full) [homatropine-methylbromide] (10 µM), 104% (inactive).
With `CC(Cc1ccccc1)NCCC(c1ccccc1)c1ccccc1` (stereo not given) [prenylamine] (10 µM), the SARS-CoV-2 infection rate was 19.5% (active).
